Measured values taken from publication PMC4336329 (PLoS ONE, 2015).
Hit rate of the full screen: of about 310,000 compounds, about 14,000 (4.5%) showed an effect of 50% or more. Effects have a minus sign here. For the sample, strong results were picked, then their nearest neighbours and some compounds at random.

Each compound was assayed against human ether-à-go-go-related gene (hERG) potassium channel (human, UniProt Q12809) (assay: primary screen, population patch clamp on CHO cells stably expressing hERG; higher = less effect of the substance).
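Note: peak tail current of the secondary pulse compared with the same well before compound.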

Sequence of human ether-à-go-go-related gene (hERG) potassium channel (Q12809 whole entry, looked up): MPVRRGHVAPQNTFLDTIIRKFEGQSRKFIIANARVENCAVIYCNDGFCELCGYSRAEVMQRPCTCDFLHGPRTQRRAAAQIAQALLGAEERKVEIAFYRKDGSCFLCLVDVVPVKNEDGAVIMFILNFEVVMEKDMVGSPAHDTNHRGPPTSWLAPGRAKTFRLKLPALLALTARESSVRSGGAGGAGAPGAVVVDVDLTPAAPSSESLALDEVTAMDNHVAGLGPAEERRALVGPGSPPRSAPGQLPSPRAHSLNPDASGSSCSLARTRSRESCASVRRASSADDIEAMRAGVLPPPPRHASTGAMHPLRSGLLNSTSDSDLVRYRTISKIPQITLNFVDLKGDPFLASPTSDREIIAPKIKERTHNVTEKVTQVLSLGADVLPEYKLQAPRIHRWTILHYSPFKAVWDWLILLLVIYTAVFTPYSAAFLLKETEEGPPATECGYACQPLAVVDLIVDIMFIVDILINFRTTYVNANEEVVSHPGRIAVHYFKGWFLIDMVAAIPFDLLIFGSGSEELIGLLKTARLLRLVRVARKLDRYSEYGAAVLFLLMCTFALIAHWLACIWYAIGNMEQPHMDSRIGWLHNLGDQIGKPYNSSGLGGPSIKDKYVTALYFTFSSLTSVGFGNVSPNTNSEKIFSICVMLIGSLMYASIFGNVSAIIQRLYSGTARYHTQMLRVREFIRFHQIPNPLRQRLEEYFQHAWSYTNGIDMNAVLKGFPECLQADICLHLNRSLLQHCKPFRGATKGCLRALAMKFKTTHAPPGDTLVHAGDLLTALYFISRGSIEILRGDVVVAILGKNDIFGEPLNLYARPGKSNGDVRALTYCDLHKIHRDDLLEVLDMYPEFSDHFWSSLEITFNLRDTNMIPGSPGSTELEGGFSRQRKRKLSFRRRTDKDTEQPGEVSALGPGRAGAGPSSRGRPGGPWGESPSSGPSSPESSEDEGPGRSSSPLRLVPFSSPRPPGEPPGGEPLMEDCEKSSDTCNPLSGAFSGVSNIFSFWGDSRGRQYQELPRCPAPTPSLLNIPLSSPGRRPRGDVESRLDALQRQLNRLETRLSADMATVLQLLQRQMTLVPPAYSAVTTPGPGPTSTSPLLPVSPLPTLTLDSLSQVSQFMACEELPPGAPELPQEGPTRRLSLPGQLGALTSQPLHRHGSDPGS

SMILES | hERG current change (%, negative = inhibition) at 10uM
CC(C)C(c1nnnn1Cc1ccccc1)N1CCN(Cc2ccco2)CC1.Cl (centres unmarked) | -32.1%
COCCn1c(C)cc(C(=O)CN2C(=O)NC3(CCCCCC3)C2=O)c1C | -27.8%
Cc1c(Cl)ccc2c(C(=O)NC(C)c3ccncc3)cc(-c3ccncc3)nc12 (centres unmarked) | -59.3%
COc1ccc(CCN(Cc2cc3ccc(C)cc3[nH]c2=O)C(C)=O)cc1OC | -65.1%
COc1cc(NC(=O)Cc2ccccc2)cc(OC)c1 | -4.79%
Cc1nc2ncnn2c(C)c1CCC(=O)N1CCCCC1 | -2.79%
COc1ccc(C(CNC(=O)c2cccc(S(=O)(=O)NCc3ccccc3)c2)N2CCOCC2)cc1 (centres unmarked) | -40%
NC12CC3CC(C1)CC(CO)(C3)O2 | 8.54%
CCCC[C@@H]1C[C@H]1[C@@H](NC(=O)c1cccs1)c1ccc(Cl)cc1 | -9.44%
CCCCNC(=S)NCCN1CCN(C(=S)NCCCC)CC1.Cl | -8.2%
CCCn1c(SCC(=O)NCc2ccco2)nnc1-c1ccncc1 | 19.9%
CCCn1c(N)c(N(CCOC)C(=O)c2cccc(S(=O)(=O)N3CCCc4ccccc43)c2)c(=O)[nH]c1=O | 3.29%
CC1CN(C(=O)CCC(=O)NC2CCN(Cc3ccccc3)CC2)c2ccccc2O1 (centres unmarked) | -26.7%
CC(NC(=O)C1CC1)C(c1cccs1)N1CCN(c2ccccc2)CC1 (centres unmarked) | -0.284%
O=C(NNC(=O)C1[C@H]2CCCC[C@@H]12)Nc1cccc2ccccc12 (some centres unmarked) | -6.11%
CCCCCCn1c(N2CCN(c3ccccc3)CC2)nc2c1c(=O)[nH]c(=O)n2C | -32.6%
CCOC(=O)Cn1c(=N)n(CCOc2ccc(Br)cc2)c2ccccc21.Cl | -69.5%
COc1ccc(Cn2c(=O)[nH]c3cc(C(=O)NC4CCCC4)ccc3c2=O)cc1 | 15.1%
COc1cccc(C(=O)C2CCCN(Cc3cccc(C)n3)C2)c1 (centres unmarked) | -53.4%
CC(C)C[C@H](NC(=O)N1c2ccccc2NC(=O)[C@@H]1C(C)C)C(=O)N[C@@H](Cc1ccccc1)C(=O)O | -2.11%
COc1ccc(NC(=O)c2sccc2-n2cccc2)cc1 | 3.64%

SMILES | hERG current change (%, negative = inhibition) at 10uM
CN(C)CCCN(C(=O)c1sc2ccccc2c1Cl)c1nc2ccc(F)cc2s1.Cl | -19.7%
CCOc1ccccc1C(=O)NCCC(=O)O | 8.38%
CCN(CC(=O)NCc1cccs1)C(=O)CCCOc1ccc(C(C)(C)C)cc1 | -52.6%
Cc1sc(NC(=O)c2ccccc2)c(C(c2ccc(Cl)cc2)N2CCN(CCO)CC2)c1C (centres unmarked) | -4.47%
CC1=C(C)NC(=S)SC1 | 13.9%
COc1cc(/C=C/C(=O)Nc2ccccc2C(F)(F)F)cc(OC)c1OC | -5.76%
Cc1nc2ccc(NC(=O)c3nn(CC(C)C)c(=O)c4ccccc34)cc2s1 | -26%
Cc1ccc(SCc2cc(=O)[nH]c(N3CCCCC3)n2)cc1 | -8.62%
Cc1[nH]n(-c2ccc([N+](=O)[O-])cc2)c(=O)c1C=NCCN1CCN(C(=O)c2cccc(F)c2)CC1 | -73.4%
CCOn1c(=O)c(-c2ccc(Br)cc2)[n+]([O-])c2ccccc21 | 13.6%
O=C(CSc1nc2ccccc2c(=O)n1CCCO)NC1CC1 | -13.4%
Cc1sc2c(c1C)C(c1ccc(C(C)(C)C)cc1)=NCC(=O)N2CC(=O)Nc1nccs1 | -17.9%
Cl.c1ccc(CNc2nc(NCc3ccccc3)c3ccccc3n2)cc1 | 2.65%
CCN(CC)CCn1nc2c3c(cccc3c1=O)-c1ccccc1-2 | -70.2%
CN(C)CCNc1ncnc2c1sc1nc(N3CCCC3)c3c(c12)CC(C)(C)OC3 | -20.4%
NS(=O)(=O)c1cccc(-n2cnnn2)c1 | -6.93%
Nc1nc(Cl)nc2ccc(Br)cc12 | 7.87%
COc1ccc(S(=O)(=O)N(C)c2ccc(C(=O)NC3CCCC3)cc2)cc1 | -83.7%
CCN(CC)CCNC(=O)c1cn(CC)c2ccc(S(=O)(=O)N3CCc4ccccc4C3)cc2c1=O | -59.4%
O=C(c1ccc(N2CCCC2=O)cc1)N1CCN(c2ccccc2Cl)CC1 | -12.1%
CN(Cc1ccon1)Cc1cn[nH]c1-c1ccc(-c2ccccc2)cc1 | -10.4%

SMILES | hERG current change (%, negative = inhibition) at 10uM
O=C(O)/C(=C\c1ccccc1)c1ccccc1 | -0.424%
CC(C)(C)OC(=O)NCCCCCNC(=O)c1[nH]cnc1C(=O)Nc1ccc(Cl)cc1 | -6.26%
Cc1ccc(Nc2nc(CSc3nnnn3-c3ccccc3)cs2)cc1 | 14.7%
CCOC(=O)C1CCN(C(=O)Nc2ccc3oc(C)nc3c2)CC1 | 7.35%
Cn1c(SCc2ccccc2)nnc1-c1ccc2nonc2c1 | -9.18%
COCCNC(=O)CSc1nc2nn(-c3ccccc3)c(=O)c-2c2n1CCCCC2 | 23.2%
CCOC(=O)/C(=C/c1ccccc1)NC(=O)c1ccco1 | -7.55%
COC(=O)C1=C(c2ccc(OC)c(OC)c2)C[C@@H]2CC[C@H]1N2C(=O)NCCO | 15.5%
CC1C(c2ccccc2)=NNc2nc3c(c(=O)n(C)c(=O)n3C)n21 (centres unmarked) | 3.99%
CCN1C(=O)/C(=C/N(C)c2ccccc2)OC1=S | -8.25%
COc1cc(/C=N/NC(=O)c2ccc(Cn3cc([N+](=O)[O-])cn3)o2)cc(Br)c1O | -77.5%
CC1(C)C(c2ccccc2)=NC(c2cccnc2)=[N+]1[O-] | 14.8%
COC(=O)C1=C(c2cccc(C#N)c2)C[C@@H]2CC[C@H]1N2C(=O)N1CCOCC1 | 6.41%
COc1cc2c(cc1C1NC(=S)NC(C)=C1C(N)=O)CCCC2 (centres unmarked) | 9.6%
COc1cc(OC)c2c(-c3ccccc3)cc(=O)oc2c1C(CCN1CCN(c2ccccc2)CC1)c1ccc(N(C)C)cc1 (centres unmarked) | 7.89%
Cc1ccc(C)c(S(=O)(=O)N2CCN(C(=O)c3ccc(N4CCCC4)c([N+](=O)[O-])c3)CC2)c1 | -9.46%
O=C(CSc1ccc(F)cc1)N1CCC(c2nc3ccccc3s2)CC1 | -67.1%
C[n+]1ccccc1/C=C/c1cc(Br)ccc1O.[I-] | 14.7%
CC(C)OP(=O)(OC(C)C)/C(C=O)=N\Nc1ccc([N+](=O)[O-])cc1 | -55.1%
Cc1ccccc1OCCOC(=O)c1nc2nccc(C)n2n1 | -14.1%
O=C(Nc1nccs1)C1CCCCN1S(=O)(=O)c1ccccc1 (centres unmarked) | 4.8%

SMILES | hERG current change (%, negative = inhibition) at 10uM
Nn1c(COc2ccc(Cl)cc2)nc2ccccc2c1=O | -34.8%
COc1ccc(N2CCN(CCN3C(=O)c4ccccc4C3=O)CC2)cc1 | 17.6%
COC(=O)CC1C(=O)NCCN1C(=O)CSc1nc2cc(Cl)ccc2o1 (centres unmarked) | 13.5%
CCN1CCN(CCCNC(=O)CCC(=O)N2CC(C)Oc3ccc(C)cc32)CC1 (centres unmarked) | -12.5%
O=C(Nc1ccnn1C1CCN(CCCc2ccccc2)CC1)c1ccccc1Cl | -82.2%
CC(C)(C)OC(=O)CNC(=O)c1[nH]cnc1C(=O)NC1CCN(C(=O)OC(C)(C)C)CC1 | -2.67%
CCOC(=O)N/N=C/C(Cl)=C/c1ccccc1 | 0.407%
CCOC(=O)C1(CCc2ccccc2)CCN(Cc2ccc(OC)cc2)CC1 | -77.5%
COCCNC(=O)C1(C)C=CC2(CCCCC2)N1C(=O)c1ccccc1 (centres unmarked) | 5.19%
Cc1c(-c2cc(C(=O)O)no2)cnn1C | 32.4%
O=C(c1cc(COc2ccc3ncccc3c2)on1)N1CCC[C@H]1CO | 4.88%
O=S(=O)(c1cccs1)N1CCc2ccccc2C1 | -5.63%
O=C(N/N=C/c1cccc(O)c1)c1ccc(COc2cccc3cccnc23)cc1 | 22.8%
CN1CCN(CC(=O)Nc2nc3ccccc3s2)CC1.O=CO | -5.53%
Cc1ccc(C(=O)N2CCN(c3ccc(NC(=O)Cc4ccccc4)cc3)CC2)cc1 | -71.5%
CCOc1cc(N2CCOCC2)c(OCC)cc1NC(=O)C1CC(=O)N(c2ccc(C)cc2)C1 (centres unmarked) | -2.64%
O=C(Nc1ccc2nc(-c3ccccn3)c(-c3ccccn3)nc2c1)N1CCOCC1 | 5.82%
COC(=O)c1ccc(CN2CCC(CO)(Cc3ccccc3Cl)CC2)cc1 | -64.8%
COc1cccc2c(Cl)c(CCCl)c(C)nc12 | 10.2%
O=C(c1ccc(F)cc1Cl)N1CCN(CCc2ccccc2)CC1 | -44%
